Results on 52 compounds are retold here after ChEMBL document CHEMBL3988442, “University of Dundee, Small-Polar-MMV Screening Library” (2021).

For experiment [1], the target named is T1, Aspartate--tRNA(Asp/Asn) ligase (Mycobacterium tuberculosis (strain ATCC 25618 / H37Rv)) (UniProt P9WFW3). Also: in the data most compounds retested in dose-response had high values.
T1 sequence (whole entry): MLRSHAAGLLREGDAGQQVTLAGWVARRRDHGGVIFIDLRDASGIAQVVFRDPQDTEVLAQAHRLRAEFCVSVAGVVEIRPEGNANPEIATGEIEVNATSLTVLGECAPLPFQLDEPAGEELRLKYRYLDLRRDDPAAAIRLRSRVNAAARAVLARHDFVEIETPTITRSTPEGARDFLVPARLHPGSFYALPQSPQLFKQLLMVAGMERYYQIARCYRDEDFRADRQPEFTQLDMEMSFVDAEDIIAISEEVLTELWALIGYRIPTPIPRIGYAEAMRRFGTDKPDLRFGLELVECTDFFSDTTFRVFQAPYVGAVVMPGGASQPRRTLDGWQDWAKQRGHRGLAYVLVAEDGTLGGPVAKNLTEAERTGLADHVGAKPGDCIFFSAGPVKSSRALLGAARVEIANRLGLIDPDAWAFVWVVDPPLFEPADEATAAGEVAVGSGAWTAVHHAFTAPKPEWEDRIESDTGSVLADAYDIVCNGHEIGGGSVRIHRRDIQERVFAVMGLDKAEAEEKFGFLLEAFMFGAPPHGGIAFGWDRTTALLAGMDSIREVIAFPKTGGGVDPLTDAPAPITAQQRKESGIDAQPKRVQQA
Description: Assay for Asp RNA synthetase-1 from Mycobacterium tuberculosis. It is filed as functional. More on the design: scale not given: direction of the effect not stated beside the values. The settings on record: 30 µM.

For experiment [2], the target named is Shiga toxin 2 (Escherichia coli O157:H7) (UniProt P09385+P09386). Description: E. coli 0.157:H7 Shiga Toxin SOP - stx2 screening assay. It is filed as functional. More on the design: scale not given: direction of the effect not stated beside the values. Conditions: 30 µM.

For `CCN1CCN(C2CCN(Cc3noc(C)n3)CC2)C1=O`, the Percent Effect in experiment [1] is -5.45%; in experiment [2], -25.5%.
With `CC(=O)N1CCC(C(=O)NCCN2CCCCC2)CC1`, the Percent Effect was -0.501% in experiment [1] and -3.32% in experiment [2].
For `CN(Cc1ccccn1)C1COC2(CCN(Cc3nccs3)CC2)C1` (centres undefined), in that order: -4.31% and -5.28%.
As to `Cc1nc2c(c(NC3CC3)n1)CCN(C(=O)C(C)(C)O)CC2`, the values for the Percent Effect in experiment [1] and in experiment [2] were 3.74% and -3.14%, respectively.
As to `c1cnn(CC2CCCN2c2ncnc3ccsc23)c1` (centres undefined), the Percent Effect is 3.64% in experiment [1] and 16.1% in experiment [2].
Taken in the same sequence, the figures for `CCc1ccsc1C(=O)N1CCN(C(=O)CC(F)(F)F)CC1` were -0.116% and -16.6%.
Turning to `CN1CCN(CC2CC2)C(=O)c2cnc(N3CC[C@@H](O)C3)nc21`, the results for the Percent Effect in experiment [1] and in experiment [2] were 3.75% and -9.73%, respectively.
For `CCOCC1CC2(CCN(C(=O)c3ccccn3)CC2)CO1` (centres undefined), in that order: 0.961% and 5.8%.
For `CC(C)NC(=O)C1CN(C(=O)c2ccc(F)cc2)CC12CCOCC2` (centres undefined), in that order: 0.581% and -56%.
In the case of `Cc1cnn(CC2CCCN2Cc2cc(=O)n3ccccc3n2)c1` (centres undefined), the Percent Effect in experiment [1] came to 2.04%; in experiment [2], 2.37%.
Turning to `CC(C)c1noc(CN(Cc2ccccc2F)C2CC2)n1`, the Percent Effect in experiment [1] is 12.6%; in experiment [2] it was -59.6%.
Taken in the same sequence, the figures for `COc1ccc(CNC(=O)c2nn(C)c3c2CS(=O)(=O)CC3)cc1OC` were -8.6% and -18.6%.
Taken in the same sequence, the figures for `COCCN(Cc1ccc(F)cc1Cl)C(=O)c1cccc[n+]1[O-]` were -4.34% and 0.846%.
Taken in the same sequence, the figures for `CCn1nc(C)c2nc(C(C)C)nc(NCCOC)c21` were -2.09% and -4.71%.
For the compound `Cc1ncccc1OC1(C(=O)NCCCN2CCOCC2)CCNCC1`, the Percent Effect in experiment [1] is 1.19%; in experiment [2], -8.28%.
Taken in the same sequence, the figures for `COc1cc(C(=O)N(Cc2cnn(C)c2)C(C)C)ccc1OCC(N)=O` were 0.225% and 33%.
For `CC(C)c1noc(C(C)N2CCN(Cc3ccccc3C#N)CC2)n1` (centres undefined), in that order: -1.01% and 12.5%.
Taken in the same sequence, the figures for `CC(C)C(=O)N1CCC2(CCCN(CCOc3ccccc3)C2)C1` (centres undefined) were 2.32% and 10.8%.
As to `Cc1n[nH]cc1CNc1ccc2c(c1)N(C(=O)OC(C)(C)C)CCC2`, the Percent Effect in experiment [1] is 6.33%; in experiment [2], -17.7%.
For `Cc1ncc2c(n1)CCN(C(=O)Cc1c(C)noc1C)C2`, the figures for the Percent Effect in experiment [1] and in experiment [2] were -2.87% and -13.9%, respectively.
In the case of `Cn1cc(CNCCOc2ccc(F)c(F)c2)c(-c2cccnc2)n1`, the Percent Effect in experiment [1] is 7.32%; in experiment [2] it was -38.1%.
For `CN1[C@H](Cn2cncn2)C[C@@H]2CN(Cc3cccc(C#N)c3)CC[C@@H]21`, in that order: 0.0985% and -24.3%.
For `COC(=O)CCC(=O)N1CCc2[nH]nc(-c3ccc4c(c3)OCO4)c2C1`, in that order: -1.06% and -8.22%.
With `CC1(C(=O)N2CCOCC2)CN(Cc2ccccc2F)CCO1` (centres undefined), the Percent Effect is -0.309% in experiment [1] and 1.31% in experiment [2].
As to `O=C(NCCO)C1(Cc2cc(-c3ccc(F)cc3F)no2)CCOCC1`, the Percent Effect in experiment [1] came to 2.58%; in experiment [2], 1.08%.
Regarding `CC(=O)N1CCn2c(COCc3csc(C)n3)cnc2C1C` (centres undefined), the Percent Effect in experiment [1] is -3.29%; in experiment [2] it was -18.6%.
For `Cc1ccc(CNCC2CCc3nnc(C(C)C)n3C2)s1` (centres undefined), in that order: -3.31% and -22.4%.
As to `CN(C)CC1(O)CCN(S(=O)(=O)c2ccc(F)c(F)c2)C1` (centres undefined), the Percent Effect in experiment [1] is -2.99%; in experiment [2], 4.61%.
`CCOCC(O)CN1CCN(C(=O)CC(C)(C)C)CC1` (centres undefined): the Percent Effect in experiment [1] is -3.73%; in experiment [2], 14.9%.
Regarding `NS(=O)(=O)CCNC(=O)c1nnn(-c2ccccc2)c1C1CC1`, the figures for the Percent Effect in experiment [1] and in experiment [2] were 2.35% and -12.7%, respectively.
For `Cc1cc(CN(C)C(=O)c2ccc(Cl)c(S(C)(=O)=O)c2)no1`, in that order: -2.25% and -3.87%.
For `Cc1ccc(-c2nc(CNC3CCc4ncnn4C3)co2)c(C)c1` (centres undefined), in that order: -9.8% and -22%.
Taken in the same sequence, the figures for `CN(CC1(O)CCCCC1)C1CCCN(Cc2noc(C3CC3)n2)C1` (centres undefined) were -2.39% and 23.8%.
On to `O=C1NC2(CCN(Cc3nccs3)CC2)CC1c1ccncc1` (centres undefined), for which the Percent Effect in experiment [1] was found to be 0.717%; in experiment [2], 2.04%.
For `Cc1nccn1-c1cccc(C2CCCN2S(=O)(=O)c2cn(C)cn2)n1` (centres undefined), in that order: 12.1% and 45.9%.
Taken in the same sequence, the figures for `CCN(C)c1ncnc2c1CCN(Cc1ccoc1)CC2` were 5.11% and -28.5%.
Regarding `CCOCCCn1c(NC(=O)c2scnc2C)nc2ccccc21`, the results for the Percent Effect in experiment [1] and in experiment [2] were -5.62% and -30.2%, respectively.
For `COc1c(CNCCNC(=O)c2ccco2)c(C)nn1C`, in that order: -2.68% and 14.7%.
For `COCC1CN(C(=O)c2ccnnc2)Cc2c1cnn2C` (centres undefined), the Percent Effect in experiment [1] was 0.28%; in experiment [2], -14.3%.
Taken in the same sequence, the figures for `CCCN1CC(C(=O)Nc2ccccn2)CC1=O` (centres undefined) were -1.33% and 1.5%.
Taken in the same sequence, the figures for `Cc1cnccc1N1CCCN(C(=O)CCCc2cn[nH]c2)CC1` were -0.632% and -13.3%.
Taken in the same sequence, the figures for `CC(C)C(C(=O)N1CCCN(Cc2nccn2C)CC1)N1CCCC1` (centres undefined) were -3.15% and 27%.
Regarding `COc1ccc(CNCC2CC2)cc1F`, the Percent Effect came out at 2.55% in experiment [1] and 28.8% in experiment [2].
In the case of `CCc1ncc2c(n1)CN(CC(=O)Nc1ccc(Cl)cn1)CC2`, the results for the Percent Effect in experiment [1] and in experiment [2] were 0.367% and -9.49%, respectively.
For `N#Cc1c(C2CC2)cc(-c2ccc(O)cc2)nc1N`, in that order: -1.42% and 15.9%.
Taken in the same sequence, the figures for `NC(=O)CCOc1nc(-c2ccccc2Cl)no1` were -4.51% and -35.8%.
Taken in the same sequence, the figures for `COc1cc(N2C[C@@H]3COC[C@]3(COc3cccnc3)C2)ncn1` were -3.68% and -5.75%.
`CCn1cnnc1CNC(=O)NC(C)C(C)C` (centres undefined): the results for the Percent Effect in experiment [1] and in experiment [2] were -2.43% and 7.89%, respectively.
For `C[C@]1(O)CCN(Cc2cncs2)C[C@@H]1Oc1cccc(F)c1`, in that order: -1.46% and 35.4%.
Taken in the same sequence, the figures for `O=C(Nc1cnn(CCN2CCOCC2)c1)c1ccccc1O` were -0.989% and -13.8%.
Regarding `CCc1nc(CN2CCCC(NCc3ncc(C(C)(C)C)o3)C2)no1` (centres undefined), the Percent Effect was 5.85% in experiment [1] and 2.13% in experiment [2].
Taken in the same sequence, the figures for `Cc1nc(CN2C(=O)COC3(CCN(Cc4nccs4)CC3)C2C)cs1` (centres undefined) were -2.21% and -29.4%.
